# From PubChem BioAssay AID743279 (National Center for Advancing Translational Sciences (NCATS), 2014)
# The whole screen tested about 360,000 compounds, of which about 17,000 (4.7%) were called active. Roughly 5% stayed inconclusive and do not appear here. For the sample, actives were picked, then their nearest neighbours and some compounds at random. A number with no mark means an inactive call. Rule as the data show it: active = activity change below about -50%; inconclusive = mostly about -30% to -49%; inactive = weaker than that. Where a SMILES comes first, the peptide text is derived from it. The star is where a group is joined. Bz = O=C(c1ccccc1)*
# Assay: qHTS for Inhibitors of Inflammasome Signaling: IL-1-beta AlphaLISA Primary Screen
# Conditions: THP-1 LPS/ATP IL-1B secretion, 16 h; at 57.5 µM, stronger effect = lower value
# Summary of the method: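 THP-1 cells pretreated 1 hr with compounds (up to 57.5 uM final), then stimulated with LPS (250 ng/mL final) plus ATP (1.25 mM final); secreted IL-1B measured by AlphaLISA after 16 hr, decreased signal indicating inhibition.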
# % is scaled to controls: 0 for no effect and ±100 for the full control effect.
row,Structure (SMILES),activity change
1,Cc1ccccc1S(=O)(=O)NC(=O)C1(C)CCN1C(=O)C1(c2ccc(Cl)cc2)CC1 (stereo not drawn),22.8%
2,COc1ccc(Cl)cc1NC(=O)NCC1CCN(Cc2ccccc2F)CC1,-22.8%
3,O=S1(=O)CC(N2CCN(Cc3ccccc3F)CC2)CN1Cc1cn(Cc2ccccc2)nn1 (stereo not drawn),14%
4,O=C(NC(Cc1ccccc1)C(=O)N1CCCC1C(=O)O)c1ccccc1 (stereo not drawn) (Bz-Phe-Pro-OH; configuration not given here),6.95%
5,Cc1[nH]c2ccccc2c1C(=O)COC(=O)c1c(-c2ccccc2)noc1C,-59.9% (active)
6,CC(C)c1cc(Cn2c3ccccc3c(=O)n2C(C)Cn2cc(C3CC3)nn2)on1 (stereo not drawn),-6.05%
7,CCN(CC(=O)Nc1ccc(NC(C)=O)cc1)C(=O)C1CC(=O)N(c2ccc3c(c2)OCCO3)C1 (stereo not drawn),-4.3%
8,COc1ccc(S(=O)(=O)N2CCCCC2c2cc(C(=O)NCc3ccc(F)cc3)no2)cc1 (stereo not drawn),-1.6%
9,CC(C)NC(=O)N1Cc2cc(C(=O)NCC(F)(F)F)nc(-c3cccc(-c4cc5ccccc5o4)c3)c2[C@@H]1CCO,-22.8%
10,O=C(Nc1nnc(-c2ccccc2)o1)c1cc(-c2cccs2)nc2ccccc12,23%
11,CCCOC1CCCN(C(=O)c2cc(COc3cncc(Cl)c3)on2)C1 (stereo not drawn),0%
12,Nc1cc(=O)c2[nH]cnc2[nH]1,17.6%
13,COCC(C)NC(=O)CSc1nc2nn(-c3ccccc3)c(=O)c-2c2n1CCCCC2 (stereo not drawn),-2.5%
14,COc1ccc(CNC(=O)COC(=O)C(CCSC)N2C(=O)c3ccccc3C2=O)cc1 (stereo not drawn),5%
15,O=C(O)c1ccc2c(c1)C(=O)N(c1ccc(/C=C/C(=O)c3ccccc3)cc1)C2=O,-154% (active)
16,CCN1CCCC1CNc1ncnc2c1[nH]c1ccc(F)cc12 (stereo not drawn),-94.3% (active)
17,CC(OC(=O)C1CC(=O)N(Cc2ccccc2)C1)C(=O)Nc1ccccc1[N+](=O)[O-] (stereo not drawn),16.6%
18,O=C1C=C(NS(=O)(=O)c2ccccc2)C(=O)c2ccccc21,-0.814%
19,COc1ccc(S(=O)(=O)N2CCN(C(C)C(=O)Nc3ccc(C(C)C)cc3)CC2)cc1 (stereo not drawn),-16.4%
20,O=C(NNC(=O)C1CCCC1)c1ccc(F)cc1,-5.32%
21,O=C(c1cc2ccccc2o1)N1CCN(c2cccc(C(F)(F)F)c2)CC1,inactive
22,COc1ccc(Cl)cc1N(CC(=O)N/N=C/c1ccc(OCC(N)=O)cc1)S(C)(=O)=O,34.5%
23,CC(=O)NC(C)c1nc2ccccc2n1Cc1ccccc1F (stereo not drawn),21.9%
24,CC(=O)Nc1ccccc1OC(=O)N1CCOCC1,4.54%

row,Structure (SMILES),activity change
1,COc1cccc(C(=O)NNC(=O)/C=C/c2ccccc2)c1,12.5%
2,Cc1ccc(NC(=O)COC(=O)CN2CCSC2=O)cc1F,4.94%
3,COc1ccccc1-c1nn(Cc2ccccc2)cc1C(=O)N1CCN(c2ncccn2)CC1,1.02%
4,CN(CC(=O)O)C(=O)c1ccccc1,19.1%
5,COc1ccc(OC)c(NC(=O)C2CCCN2S(=O)(=O)c2ccc3c(c2)CC(C)N3C(C)=O)c1 (stereo not drawn),11.5%
6,CSCCC(=O)N1CCCC(CNC(=O)c2ccccc2Cl)C1 (stereo not drawn),27.1%
7,O=[N+]([O-])c1ccc(C=Nc2ccc(Cl)cc2Cl)s1,-106% (active)
8,O=C(Nc1ccc(N2CCCCC2)cc1)c1cc(S(=O)(=O)N2CCOCC2)ccc1F,-27.8%
9,O=c1oc2ccccc2cc1-c1csc(Nc2ccc(O)cc2)n1,-97.2% (active)
10,Cc1ccc(S(=O)(=O)N2[C@@H](Cc3ccccc3)CO[C@H]2CC(=O)OCc2ccccc2)cc1,-0.839%
11,O=c1c2c(nc3cc(-c4cccc(Cl)c4)[nH]n13)CCCC2,-102% (active)
12,COc1ccccc1NC(=O)CSc1nc2sc3c(c2c(=O)n1-c1ccccc1)CCN(C)C3,-4.77%
13,Cc1cccc(NC(=S)NCCN(C2CCCCC2)C2CCCC2)c1,-63.3% (active)
14,CC1=C(C(=O)N2CCOCC2)CC(CC(=O)NCC2CCCCC2)C(=O)N1Cc1ccc(F)cc1 (stereo not drawn),3.54%
15,CC1CCN(C(=O)COC(=O)c2cc(S(=O)(=O)N3CCOCC3)ccc2Cl)CC1,11%
16,CCCNC(=O)C1(C)CCCN(Cc2c(C)nn(-c3ccccc3)c2C)C1 (stereo not drawn),0%
17,COCc1ccc(C(=O)NC2CC(C)(C)Cc3c2cnn3-c2ccc(C)cc2)o1 (stereo not drawn),-2.96%
18,Cc1oc(C)c(C(=O)NCCCC(=O)O)c1C(=O)NCCCC(=O)O,18.8%
19,CCN1CCN(C(=O)CSc2ccc(C)cc2)CC1,-5.59%
20,Cc1ccc(C)n1NC(=O)c1ccc([N+](=O)[O-])cc1,-5.32%
21,OCCN1CCN(CCO)C1=S,15.9%
22,CC1=CC(C)(C)Nc2ccc(OC(=O)C(Cc3ccccc3)N3C(=O)C4CCCCC4C3=O)cc21 (stereo not drawn),-94.7% (active)
23,O=C(NNC(=O)c1ccc(-c2ccccc2)cc1)Nc1ccccc1,-8.29%
24,CCOC(=O)C1Cn2c(nc3c(c2=O)C(C)(CC)Cc2ccccc2-3)S1 (stereo not drawn),-60.4% (active)

row,Structure (SMILES),activity change
1,O=C(Nc1ccc(F)cc1)C(=O)c1cn(CC(=O)N2CCOCC2)c2ccccc12,8.7%
2,COc1ccc(Cc2nnc(N/N=C/c3ccccc3O)[nH]c2=O)cc1OC,-100% (active)
3,Cc1ccc(S(=O)(=O)Nc2ccc3c(c2)C(=O)N([C@H](C)CO)C[C@@H](C)[C@@H](CN(C)C(=O)Nc2cccc4ccccc24)O3)cc1,-20.3%
4,COC(=O)c1sc(-c2ccc(C(C)(C)C)cc2)cc1NC(=O)/C=C/C(=O)O,-98.5% (active)
5,Cn1c(-c2ccccc2)c[n+]2c1CCCCC2,-10.2%
6,CCCCNC(=O)C[C@@H]1C[C@@]2(C(=O)OCC)CCC=C2N(Cc2ccco2)C1=O,14.5%
7,COc1ccc(-c2cc(C(F)(F)F)nc(S(C)(=O)=O)n2)cc1OC,-105% (active)
8,O=C(CN1CCCCC1)N1c2ccccc2Sc2ccc(C(F)(F)F)cc21,-13.4%
9,CN(C)c1nnnn1-c1ccc(Cl)cc1,13.4%
10,CC1(C(=O)NS(=O)(=O)c2cccc(OC(F)F)c2)CCN1C(=O)COc1ccc(Cl)cc1 (stereo not drawn),48.6%
11,Cc1cccc(-n2cc(CN3CCN(C(=O)c4ncn[nH]4)CC3)c(-c3cccc(F)c3)n2)c1,0.119%
12,CNc1ccc(NC(C)=O)cc1[N+](=O)[O-],-5%
13,O=C(O)CSc1nccc2ccccc12,-61.2% (active)
14,COc1ccc(OC)c(C(=O)NC2CCCc3c2cnn3-c2cc(C)cc(C)c2)c1 (stereo not drawn),-20.1%
15,CC(=O)c1ccc(OCC(=O)N(C)C2CCS(=O)(=O)C2)cc1 (stereo not drawn),-0.496%
16,O=C(COC(=O)c1cncc(Br)c1)Nc1ccc(S(=O)(=O)N2CCOCC2)cc1,-5.39%
17,O=C(NCCCN1CCOCC1)c1ccc([N+](=O)[O-])cc1[N+](=O)[O-],47.3%
18,COc1ccccc1CN1CCN(C(c2ccccc2)c2ccccc2)CC1,-16.2%
19,CC(C(=O)Nc1ccc(O)c(C(=O)O)c1)N1C(=O)/C(=C/c2cccs2)SC1=S (stereo not drawn),3.56%
20,CC(C)CC1C(=O)N(Cc2cn(CC3CCCCC3)nn2)CCS(=O)(=O)N1Cc1ccc(-c2ccc(Cl)cc2)cc1 (stereo not drawn),-2.11%
21,Cc1cc(C=O)c(C)n1-c1ccc(NC2CCCCC2)c([N+](=O)[O-])c1,-93.9% (active)
22,COc1ccc(NC(=O)C2(C)Cc3c(-c4cccc(NC(C)=O)c4)ccnc3O2)cc1 (stereo not drawn),48.5%
23,Cc1cccc(N(CC(=O)N2CCCC2)S(C)(=O)=O)c1C,25%
24,CC/C(=C(/c1ccccc1)c1ccc(OCC[N+](C)(C)C)cc1)c1ccccc1,-61.5% (active)

row,Structure (SMILES),activity change
1,N#C/C(=C\c1ccc(-c2cccc([N+](=O)[O-])c2)o1)C(=O)NCCN1CCOCC1,-79.4% (active)
2,Cc1ccn2c(-c3csc(Nc4ccc(C(=O)O)cc4)n3)c(C)nc2c1,30.5%
3,CSc1cccc(NC(=S)N(Cc2ccccc2)Cc2ccccn2)c1,-6.44%
4,COc1cccc(NC(=O)CN(C)C(=O)/C=C/c2cn(-c3ccccc3)nc2-c2cccs2)c1,-24.8%
5,CC(C)(O)C#Cc1ccc(CN2CCC(CO)(CCc3ccccc3)CC2)cc1,-1.38%
6,COCCn1cnc2c1c(=O)n(CC(=O)NN)c(=O)n2Cc1ccccc1,0.195%
7,CCCC(C(=O)N1CCOCC1)N1C(=O)C2C3C=CC(C3)C2C1=O (stereo not drawn),-7.71%
8,Cc1[nH]c(N)nc(=S)c1CCCNc1ccccc1,5.82%
9,CC1(C(=O)Nc2cccc3c2CCCC3)CCN1C(=O)CCc1ccc(Cl)cc1Cl (stereo not drawn),-9.96%
10,O=C(Cc1ccc(S(=O)(=O)N2CCOCC2)s1)Nc1ccc(Br)c(C(F)(F)F)c1,-61% (active)
11,O=C(Nc1cccc(S(=O)(=O)Nc2ccc(Cl)cc2)c1)c1ccc2c(c1)OCCO2,-81.3% (active)
12,COc1ccc(C(CNC(=O)c2cccc(S(=O)(=O)Nc3ccc(Br)cc3)c2)N(C)C)cc1 (stereo not drawn),-12.1%
13,CN1CCN(c2ccncc2S(=O)(=O)N2CCCC2)CC1,21.6%
14,CCc1nc2ccc(C(=O)N(C)Cc3ccco3)cn2c1N(C)C(=O)Cc1ccccc1,-0.908%
15,COc1cccc2c(=O)n(CC(=O)N3CCCCCC3)ccc12,-3.57%
16,Cc1nn(-c2ccccc2)c(C)c1NC(=O)CCl,-95% (active)
17,COc1ccc(-n2c(-c3ccc(Cl)cc3)n[nH]c2=S)c(OC)c1,-15.4%
18,CC(C)(C)Nc1nc(-c2ccccn2)nc2ccccc12,-9.69%
19,O=C1CCC/C(=N\NC(=O)NC2CCCCC2)C1,-10.6%
20,CC1(C)C2CCC1(C)C(OC(=O)c1ccc(O)cc1)C2 (stereo not drawn),9.54%
21,COc1cc(C=NC2CCCCC2)ccc1O,9.61%
